A selection: hits, their analogues and other compounds. The true share with any hit is near 19%.
TDP1 cell noCPT: qHTS for Inhibitors of human tyrosyl-DNA phosphodiesterase 1 (TDP1): qHTS in cells in absence of CPT | Potency, µM (titrated, usually from 46.2 µM), for the others: at the highest dose activity change, negative = growth inhibition, usual class: inhibitors | DT40 Tdp1-/- hTDP1 cells, no CPT, ATP luminescence, 48 h | AID 686978, 2013 | 15% of 420,000 active; also: potency is read from the fitted curve at half-maximal effect; % is scaled to controls: 0 for no effect and ±100 for the full control effect; nearly all actives have a fitted effect of over 55% in size
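Cells were dispensed at 400 per well, compounds added by pin tool, plates incubated ≥48 hr at 37 °C, then CellTiter-Glo added for 30 min at room temperature before luminescence reading. Line: DT40 Tdp1-/- complemented with hTDP1; camptothecin omitted.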
IL-1B inflam inh: qHTS for Inhibitors of Inflammasome Signaling: IL-1-beta AlphaLISA Primary Screen. THP-1 LPS/ATP IL-1B secretion, AlphaLISA, 16 h; hits give low values. activity change, % at 57.5 µM. 4.7% of 360,000 active. AID 743279, 2014; in the data active = activity change below about -50%; inconclusive = mostly about -30% to -49%; also: % is scaled to controls: 0 for no effect and ±100 for the full control effect
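Secreted IL-1B measured by AlphaLISA bead assay after 16 h compound exposure of THP-1 cells; compounds (final up to 57.5 uM) added 1 h before LPS (250 ng/mL) and ATP (1.25 mM) stimulation; lower signal means less secretion.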
Chronic BCR inh: qHTS Assay to Find Inhibitors of Chronic Active B-Cell Receptor Signaling | Potency, µM (series often up to 46.1 µM), for inactives: top-dose activity change, negative = inhibition, most hits filed as inhibitors | ABC-DLBCL IkBa-CBG/CBR reporter, luminescence ratio, 4 h | 0.05% of 340,000 active; active = well fitted inhibition curve with a large enough effect in the signal ratio, with a control signal flat, not every such curve was filed as active; inconclusive = small, poorly fitted or top-dose-only effect, or effect the other way, or a change in a side signal; the % refers to the signal ratio;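 also: potency is read from the fitted curve at half-maximal effect; plate controls were basal doxycycline-induced cells for no effect and cells given 10 µM MG132 for full effect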
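Doxycycline induced both beetle luciferases in TMD8 lymphoma cells; IKK-driven degradation limits the IkappaBalpha-fused green signal, while red luminescence normalises for cell number and nonspecific effects. Compounds tested up to 46 uM, 4 hrs.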
SW480 rerep: A quantitative high throughput screen for small molecules that induce DNA re-replication in SW480 colon adenocarcinoma cells | SW480 DNA re-replication, Hoechst DNA content imaging, 48 h | Potency, µM (highest dose often 46.1 µM), for the others: at the highest dose re-replication activation, most hits filed as activators | 1.8% of 340,000 active; also: potency is read from the fitted curve at half-maximal effect; % of control where 0% means no effect; nearly all actives have a fitted effect of over 55% in size
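Treated cells incubate 48 hr (37 C, 5% CO2), are stained 40 min with Hoechst, and nuclear fluorescence is enumerated; a rise in nuclei with high DNA signal marks re-replication.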
TDP1 cell CPT: qHTS for Inhibitors of human tyrosyl-DNA phosphodiesterase 1 (TDP1): qHTS in cells in presence of CPT | chicken DT40 Tdp1-/-;hTDP1 cells + 20 nM CPT, ATP luminescence, 48 h | Potency, µM (doses to about 46.2 µM), for inactives: at the highest dose activity change, negative = growth inhibition, actives largely listed as inhibitors | 12% of 420,000 active; also: potency is read from the fitted curve at half-maximal effect; % is scaled to controls: 0 for no effect and ±100 for the full control effect; nearly all actives have a fitted effect of over 55% in size
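Cell growth measured by CellTiter-Glo luminescence after a minimum 48 h, 37 C compound exposure with 20 nM CPT in Tdp1-knockout DT40 cells stably expressing hTDP1, seeded 400/well; qHTS titration format.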
MCF10A rereplic: A quantitative high throughput screen for small molecules that induce DNA re-replication in MCF 10a normal breast cells; MCF 10A DNA re-replication, Hoechst nuclear intensity, 48 h; Potency, µM (doses to about 46.1 µM), inactives show at the top dose activity, positive = re-replication, hits mostly activators; 2.9% of 350,000 active; also: potency is read from the fitted curve at half-maximal effect; % of control where 0% means no effect; nearly all actives have a fitted effect of over 50% in size
* = called active by the depositor; u = inconclusive; x = no result shown; [ ] = dose if it differs, or a comment. Unless noted, calls follow the shape of the dose curve; as a rule, active = well fitted curve in the direction sought with a large enough effect; inconclusive = small, poorly fitted or top-dose-only effect, or another doubt; inactive = no such curve, though single readings can be large; an effect the other way counts as inactive or inconclusive.

SMILES | TDP1 cell noCPT | IL-1B inflam inh | Chronic BCR inh | SW480 rerep | TDP1 cell CPT | MCF10A rereplic
CC(=O)Nc1ccc(N2C(C(C)=O)=NN(c3ccc(Cl)cc3)C2c2sccc2C)cc1 (configuration not stated) | 23µM* | -7 | u | u | 23µM* | 23µM*
COc1cccc(C(C)(O)c2nc(/C=C/c3ccccc3)cs2)c1 (configuration not stated) | 18µM* | 29 | x | x | u | x
CCN(CC)c1cc(C)c2cc(NC(=O)c3ccccc3F)ccc2n1 | 29µM* | -57* | 0% | 8% | 21µM* | 12%
C/C(=N\NC(=S)NC1CCCCC1)c1cccc(Br)c1 | 16µM* | -2 | -1% | -3% | u | u
CCOC(=O)c1c(C)oc2c1c1c(c3ccccc32)OCN(Cc2cccnc2)C1 | u | -13 | u | -3% | u | 18%
CC(=O)NCCNc1nc(NC(C)C)nc2ccsc12 | 4% | 89 | x | x | 5% | x
CCOC(=O)c1ccc(NS(=O)(=O)c2ccc(Br)s2)cc1 | -28% | x | x | x | -17% | x
O=C(CNC(=O)c1ccc(Br)cc1)c1ccc(Br)cc1 | 12% | 6 | 5% | 2% | -4% | -5%
O=S(=O)([O-])CCC[N+]1(CC#Cc2ccccc2)CCCCC1 | 15µM* | 5 | u | -80% | 16µM* | 2%
CCCC[C@]12Cc3ccccc3[C@H](O1)C1=C(O2)C(=O)c2ccccc2C1=O | x | x | -22%[9.22 µM] | x | x | x
CCN(CC)CCN(C(=O)c1ccc(S(=O)(=O)N(C)C2CCCCC2)cc1)c1nc2c(C)cccc2s1 | 21µM* | -13 | u | 1% | 23µM* | u
COc1ccc(NC(=O)Nc2ccc(C(=O)N3CCOCC3)cc2)cc1 | -6% | 7 | -14% | -1%[9.22 µM] | -3% | -4%
COc1cc(OC)cc(-c2cc3nc(C)c(CCC(=O)NCc4ccccc4)c(C)n3n2)c1 | 18µM* | u | u | u | u | -5%
Cc1cc(OCCn2ccnc2)cc(C)c1Cl | u | 20 | -1% | -4% | -28% | -12%
Cc1ccc(-c2cnc(C3CC3)o2)cc1S(=O)(=O)Nc1cccc(C#N)c1 | 5.8µM* | x | x | x | 5.8µM* | x
Cc1ccc(C)c(N2CCN(C(=O)C3CCCN(c4ncnc5c4nc4n5CCCCC4)C3)CC2)c1 (configuration not stated) | 23µM* | u | u | 26% | 16µM* | 21µM*
Cc1ccccc1Cn1c2ccccc2c2cnn(CC(=O)NCc3ccccn3)c(=O)c21 | u | 4 | 3% | -2% | u | 3%
Cc1cc(C)cc(C(=O)NCCCN2CCOCC2)c1 | 9% | 3 | 1% | 0% | 15% | 0%
COc1ccc(C2=NN(C(=O)c3cccs3)C(O)(C(F)(F)F)C2)cc1 (configuration not stated) | 16µM* | -52* | u | -5% | u | 8%
CCOC(=O)c1cnn(-c2cccc(F)c2)c1C1CCNCC1 | -8% | x | x | x | -28% | x
CC1CCN(c2c(NCC3CCC(C(=O)NCCC4=CCCCC4)CC3)c(=O)c2=O)CC1 (configuration not stated) | u | -17 | u | -2% | 18µM* | 9%
Cc1ccccc1N(C)C(=O)C1CCCN(c2ncnc3c2nc2n3CCCCC2)C1 (configuration not stated) | 23µM* | 31 | u | -30% | u | 15%
CCOc1ccc(NC(=O)c2oc(=O)c3ccccc3c2-c2ccc(C)cc2)cc1 | u | x | 9% | x | u | x
CCC1Oc2ccc(C)cc2N(CC(=O)NCc2ccc(F)cc2)C1=O (configuration not stated) | u | x | -4% | x | u | x
Cc1cc(C)cc(OCC(=O)N(Cc2ccco2)c2c(N)n(Cc3ccccc3)c(=O)[nH]c2=O)c1 | 3% | 8 | -5% | -17% | -2% | 16%
SMILES | TDP1 cell noCPT | IL-1B inflam inh | Chronic BCR inh | SW480 rerep | TDP1 cell CPT | MCF10A rereplic
CCC(=O)N1CCc2cc(Br)cc(S(=O)(=O)CCC(=O)Nc3ccc(Cl)cc3)c21 | -24% | x | x | x | -16% | x
COc1ccc(-c2nnc3sc(-c4cccs4)nn23)cc1OC | 11µM* | -52* | 4% | -4%[9.22 µM] | 10µM* | u
Fc1cccc(NC(=S)NCc2ccc(Cl)cc2)c1 | u | -15 | 8% | -33% | u | 23%
O=[N+]([O-])c1ccc(N2CCCC2)cc1N1CCCC1 | u | -24 | 1% | 12% | u | 17%
COc1ccccc1/C=C/C(=O)NCC(=O)N/N=C/c1ccccc1 | 6% | 70 | -22% | -14% | 3% | -2%
C/C(=N\n1c(C)nc2ccccc2c1=O)c1ccc(N)cc1 | 18µM* | 11 | x | -3% | u | -3%
O=C(CSc1ncc(-c2ccccc2)[nH]1)Nc1ccc(Cl)cc1 | u | x | x | x | 21µM* | x
O=C(c1ccncc1)N1CCC[C@@]2(CCN(Cc3cc(C(F)(F)F)cc(C(F)(F)F)c3)C2)C1 | u | x | x | x | -24% | x
COc1ccc(-c2nnc(SCC(=O)NNC(=O)Cc3ccccc3)n2C)cc1OC | 23µM* | -18 | u | -5% | u | 0%
Cc1ccc(C)c(N2CCN(C(c3ccc(N(C)C)cc3)c3nnnn3C(C)(C)C)CC2)c1 (configuration not stated) | u | -6 | 10% | -2% | u | 2%
COc1ccc(C)cc1S(=O)(=O)N1CCN(C(=O)c2ncoc2-c2ccc(C)cc2)CC1 | -16% | -53* | 0% | -55% | -25% | u
CC1CCN(C2=C(NS(=O)(=O)c3ccccc3)C(=O)c3ccccc3C2=O)CC1 | u | -74* | u | -12% | u | u
CC(CCC(=O)O)C1CCC2C3C(O)CC4CC(O)CCC4(C)C3CC(O)C12C (configuration not stated) | -6% | 18 | u | -1% | -7% | -8%
O=C(NCc1ccc(OC(F)(F)F)cc1)c1ccc2c(c1)S(=O)(=O)c1ccccc1C2=O | 15µM* | -28 | x | 0% | 23µM* | 3%
